Read-outs that look alike come from different tables or passages of the source. The whole screen tested about 13,000 compounds, of which about 3,200 (25%) showed an effect of 50% or more. This is one part of the list.

The results in this text go back to PMC4552634, “A New Set of Chemical Starting Points with Plasmodium falciparum Transmission-Blocking Potential for Antimalarial Drug Discovery” (PLoS ONE, 2015).

The test system of the test is P. falciparum stage V gametocytes. Further details: BacTiter-Glo ATP luminescence viability of purified stage V gametocytes in 384-well plates, per cent inhibition versus DMSO. The conditions noted are these: 48 h, 5 µM, inhibitor.

One may read the % Inhibition as the drop in the measured response relative to a control, in per cent. As for `O=C(Nc1cccc(-c2nn3ccccc3c2-c2ccnc(Nc3ccc(-c4cc[nH]n4)cc3)n2)c1)c1c(F)cccc1F` [TCMDC-135915], the “% Inhibition” value was -3.577%.
As to `O=C(Nc1ccccc1)NC1CCN(CCC2(c3ccc(Cl)c(Cl)c3)COCN(C(=O)c3ccccc3)C2)C1` (stereo not drawn) [TCMDC-141759], the “% Inhibition” value was found to be 59.82%.
For the compound `CN(C)c1ccc(C=Cc2nc(=O)c3ccccc3o2)cc1` [TCMDC-123870], the “% Inhibition” value is 44.95%.
With `COc1ccc(C2C(C(=O)Nc3ccccc3)=C(C)Nc3c(C(=O)Nc4ccccc4)cnn32)cc1` (stereo not drawn) [TCMDC-125284], the “% Inhibition” value is given as -13.81%.
Consider `O=C(NCCCCN1CCC(c2ccc3c(c2OCCCO)CCCC3)CC1)c1ccc(-c2ccc(C(F)(F)F)cc2)c(CO)c1` [TCMDC-138741], for which the “% Inhibition” value was found to be 72.16%.
Same read-out and setting: for `COc1ccc(CN(C)CC(O)COc2ccc(NC(=O)c3cccc4c(=O)c5cccc(OC)c5[nH]c34)cc2)cc1OC` (stereo not drawn) [TCMDC-131851] the value was 12.51%; for `Cc1cc2nc(-c3ccc(C(=O)NCc4ccc(Cl)c(Cl)c4)cc3)[nH]c2cc1C` [TCMDC-140430], 14.5%; for `CC(C)N1CCN(c2ccc(OCCCN3CCN(c4cccc(Cl)c4Cl)CC3)c(C(F)(F)F)c2)CC1` [TCMDC-136647], -2.358%.
Regarding `CCCCCCNc1cc(C)nc(/N=C(\N)Nc2cccc(C(F)(F)F)c2)n1` [TCMDC-138510], the “% Inhibition” value is listed as 79.07%.
As to `CCCc1cc(NC2CCN(C)CC2)nc(Nc2ccc(F)cc2)n1` [TCMDC-134004], the “% Inhibition” value is 57.16%.
With `O=C(Nc1ccccc1Cc1ccccc1)c1ccccc1[N+](=O)[O-]` [TCMDC-124438], the “% Inhibition” value is recorded as 42.41%.
For `CC1CCN(CC[C@H]2CCCN2S(=O)(=O)c2cccc(NC(=O)c3ccc(-c4ccccc4)cc3)c2)CC1` [TCMDC-141076], the “% Inhibition” value stood at -81.19%.
The same measure, in the same setting: for `CN(C)CCOc1ccc(-c2cc(-c3ccncc3)c(-c3ccc(Cl)c(O)c3)o2)cc1` [TCMDC-141227] the value was 36.77%.
Same read-out and setting: the same measure for `N#Cc1cccc(Nc2nccc(NCC(O)c3cccc(C(F)(F)F)c3)n2)c1` (stereo not drawn) [TCMDC-136580]: -40.58%; for `O=C(NCc1ccc(Cl)cc1)c1ccc(CN2CCCN(CC3CCCCC3)CC2)cc1` [TCMDC-136441]: -2.203%; for `CCN(CCCN1CCCCC1)c1cc(C)nc(Nc2cc(F)cc(F)c2)n1` [TCMDC-132450]: 49.02%.
Still for that read-out and setting: for `CN1CC[C@@H](Oc2cc(Nc3nc(-c4ccc(C#N)cc4)cs3)ccc2Cl)C1` [TCMDC-136291] the value was 12.39%.
For the compound `N#Cc1ccc(CN2CCC(Oc3ccc(NC(=O)c4ccco4)cc3Cl)C2)cc1` (stereo not drawn) [TCMDC-133963], the “% Inhibition” value is listed as 28.15%.
With `COc1ccc(C=CC(=O)NC2CCC(CN3CCC(c4c[nH]c5ccccc45)CC3)CC2)cc1` (stereo not drawn) [TCMDC-139949], the “% Inhibition” value (% Inhibition) is on record as 103.1%.
As for `Cc1cc(NC(=O)Nc2ccc(C(C)(C)C)cc2)c2ccccc2n1` [TCMDC-139981], the “% Inhibition” value is reported as 63.23%.
For `CC(Cc1ccc(-c2nc3ccccc3[nH]2)cc1)NCC(O)c1cccc(C(F)(F)F)c1` (stereo not drawn) [TCMDC-131524], the “% Inhibition” value is reported as -16.53%.
For `CCCN(CCC)C(=O)c1cc(C(=O)N[C@@H](Cc2ccccc2)[C@H](O)CNC2CC2)cc(N2CCCCS2(=O)=O)c1` [TCMDC-138892], the “% Inhibition” value was 8.102%.
For the compound `COc1ccc(C=CC(=O)NC2CCC(CN3CCC(c4c[nH]c5ccccc45)CC3)CC2)cc1` (stereo not drawn) [TCMDC-139933], the “% Inhibition” value (% Inhibition) is 46.2%.
On to `CC1CN(Cc2ccccc2)CCN1c1ccc(NC(=O)c2ccc(F)cc2)cc1` (stereo not drawn) [TCMDC-135002], for which the “% Inhibition” value was -13.42%.
As to `COc1ccc(CCn2c(=N)c(C(=O)NCc3cccnc3)cc3c(=O)n4ccccc4nc32)cc1` [TCMDC-124471], the “% Inhibition” value is recorded as 25.4%.
For `COc1cccc(/C=C/C(=O)NC2CCC(CN3CCC(c4c[nH]c5ccccc45)CC3)CC2)c1` (stereo not drawn) [TCMDC-139718], the “% Inhibition” value (% Inhibition) was 98.17%.
For the compound `N#Cc1ccc(CN2CCC(Oc3ccc(NC(=O)c4cccs4)cc3Cl)C2)cc1` (stereo not drawn) [TCMDC-133962], the “% Inhibition” value is listed as 5.438%.
Take `CNC(=O)/C=C/c1cc(NC(=O)Nc2ccnc3c(Br)cccc23)ccc1OC` [TCMDC-140331]: the “% Inhibition” value is 7.673%.
As to `Cc1cc(NC2CCCC2)nc(Nc2ccccc2)n1` [TCMDC-133459], the “% Inhibition” value was -35.61%.
Regarding `COc1cccc(CNCC(C)(C)c2nc(-c3ccc(Cl)c(O)c3)c(-c3ccncc3)[nH]2)c1` [TCMDC-140687], the “% Inhibition” value is reported as -54.89%.
Same read-out and setting: for `CC(=O)N1N=C(c2ccc(F)cc2)Sc2c1nc(C1CCCCC1)n2C(C)=O` [TCMDC-125190] the value was 77.23%.
On to `CN1CCN(c2cccc(-c3nnc(-c4ccc(OCC(=O)NCc5ccc(C(F)(F)F)cc5)c([N+](=O)[O-])c4)o3)c2)CC1` [TCMDC-134942], for which the “% Inhibition” value is 2.294%.
For the compound `Cc1cc(OCCCn2ccnc2)ccc1-c1csc(NC(N)=NCc2ccccc2)n1` [TCMDC-138931], the “% Inhibition” value is listed as 31.69%.
For `CN(Cc1cccc(F)c1)C1CCN(c2cc(NC(=O)c3ccc(F)cc3)ccn2)C1` (stereo not drawn) [TCMDC-135004], the “% Inhibition” value is -24.42%.
Still for that read-out and setting: for `Cc1cc(NC(=O)CCCN2CCN(c3cccc(Cl)c3Cl)CC2)ccc1N1CCN(C(C)C)CC1` [TCMDC-136696] the value was -18.49%; for `COc1ccc(CN(C)CCOc2ccc(NC(=O)c3cccc4c(=O)cc(-c5ccccc5)[nH]c34)cc2)cc1OC` [TCMDC-131849], 25.38%.
For `COc1ccc2nc3cc(Cl)ccc3c(NCCCCNc3c4ccc(Cl)cc4nc4ccc(OC)cc34)c2c1` [TCMDC-138218], the “% Inhibition” value turned out to be 112.4%.
Take `CCCN1CCN(CCCNC(=O)c2cc3c(-c4ccc(Cl)cc4)nn(C)c3s2)CC1` [TCMDC-124731]: the “% Inhibition” value is 12.34%.
Consider `COc1cc(/C=C/C(=O)NC2CCC(CN3CCC(c4c[nH]c5ccccc45)CC3)CC2)ccc1O` (stereo not drawn) [TCMDC-139756], for which the “% Inhibition” value (% Inhibition) is reported as -29.87%.
With `O=C(/C=C/c1cccc2ccccc12)NC1CCC(CN2CCC(c3c[nH]c4ccccc34)CC2)CC1` (stereo not drawn) [TCMDC-139721], the “% Inhibition” value (% Inhibition) is listed as -23.68%.
With `COc1cc2nc(N3CCC(CNC(=O)c4cccc5cc[nH]c45)CC3)nc(N)c2cc1OC` [TCMDC-138184], the “% Inhibition” value is listed as 101.1%.
As to `Cc1cc(NC(=O)NCCN2CCC(NC(=O)c3ccc(F)cc3)CC2)c2ccccc2n1` [TCMDC-136173], the “% Inhibition” value worked out at 91.01%.
Turning to `Cc1cc(OCCCN2CCC(NC(=O)c3ccc(Br)cc3)C2)c2ccccc2n1` (stereo not drawn) [TCMDC-136284], the “% Inhibition” value is on record as 3.225%.
Consider `CN(C)CCNCc1ccc(-c2ccc3c(Nc4ccc(Cl)cc4F)ccnc3c2)o1` [TCMDC-138391], for which the “% Inhibition” value amounted to 96.42%.
In the case of `CC(Oc1cccc(Cl)c1)C(=O)N1CCc2ccccc21` (stereo not drawn) [TCMDC-123685], the “% Inhibition” value came out at -22.19%.
For the compound `Cc1ccc(Nc2nccc(NCC(O)c3cccc(F)c3)n2)cc1` (stereo not drawn) [TCMDC-136572], the “% Inhibition” value is given as -5.913%.
The same measure, in the same setting: for `Oc1ccc(CCNc2nc(NCc3ccccc3-c3ccccc3)nc(N3CCCNCC3)n2)cc1` [TCMDC-133386] the value was 28.34%.
As to `O=c1ccc(CNc2nc(NCCc3ccccc3)nc3cc(Cl)ccc23)c[nH]1` [TCMDC-136510], the “% Inhibition” value stood at 52.65%.
Regarding `COc1cccc(OC)c1CN1CCC(N(C)CCCCCCCCN2CCC(OC(=O)Nc3ccccc3-c3ccccc3)CC2)CC1` [TCMDC-134684], the “% Inhibition” value is listed as 106.8%.
On the same count and under the same terms, the same measure for `O=C(Nc1cc(Cl)ccc1O)c1cnn2c(C(F)(F)F)cc(-c3cccs3)nc12` [TCMDC-125807]: -56.02%.
On to `Nc1nc(N)c2c(CCc3ccc(Cl)c(Cl)c3)cccc2n1` [TCMDC-141976], for which the “% Inhibition” value was -2.303%.
In the case of `O=C(Cc1ccc(-c2ccccc2)cc1)N[C@H]1CCN(Cc2ccc(OCCCN3CCCCC3)cc2)C1` [TCMDC-141776], the “% Inhibition” value is recorded as 70.4%.
In the case of `COc1cc(/C=C/C(=O)NC2CCC(CN3CCC(c4c[nH]c5ccccc45)CC3)CC2)ccc1O` (stereo not drawn) [TCMDC-139766], under “% Inhibition”, the “% Inhibition” value was -65.69%.
As to `COc1cccc(-c2cnc(N)c(-c3nc4ccc(F)cc4[nH]3)c2)c1` [TCMDC-138791], the “% Inhibition” value amounted to -6.276%.
With `COC(=O)c1sc2ccccc2c1NC(=O)c1ccc(C)c(C)c1` [TCMDC-125650], the “% Inhibition” value is reported as 21.99%.
On to `CCCn1c(Sc2ccc(C#N)c([N+](=O)[O-])c2)nnc1-c1cc(OC)cc(OC)c1` [TCMDC-135577], for which the “% Inhibition” value is 43.88%.
Consider `CC(=O)Nc1ncc(C(=O)Nc2cccc(-c3ccc(-c4nc5ccc(C(F)(F)F)cc5[nH]4)cc3)c2)s1` [TCMDC-136921], for which the “% Inhibition” value came to -28%.
In the case of `O=C(NCCCN1CCC(NC(=O)c2ccc(-c3cccnc3)cc2)CC1)c1ccc(Cl)c(Cl)c1` [TCMDC-133357], the “% Inhibition” value amounted to 16.57%.
Regarding `C=CCc1cc(Br)ccc1OCCCOc1c(C)nc(N)nc1N` [TCMDC-131366], the “% Inhibition” value is recorded as -2.875%.
On to `O=C(c1cc2c(s1)-c1cccc(Cl)c1SC2)N1CCN(c2ccncc2)CC1` [TCMDC-133145], for which the “% Inhibition” value was 30.1%.
On to `COC(=O)c1c(NC(=O)c2cccc(C(F)(F)F)c2)sc2c1CCN(Cc1ccccc1)C2` [TCMDC-125828], for which the “% Inhibition” value was determined as -72.37%.
As to `COc1cccc(Nc2nnc(SCC(=O)NNC(=O)c3ccccn3)s2)c1` [TCMDC-124565], the “% Inhibition” value was found to be 57.52%.
Consider `CCCCn1c(Sc2ccc(C#N)c([N+](=O)[O-])c2)nnc1-c1ccc(OC)cc1` [TCMDC-135583], for which the “% Inhibition” value was 19.44%.
Take `COc1cccc(/C=C/C(=O)NC2CCC(CN3CCC(c4c[nH]c5ccccc45)CC3)CC2)c1` (stereo not drawn) [TCMDC-139703]: where the note is “% Inhibition”, the “% Inhibition” value is 100.1%.
Consider `O=C(/C=C/c1cccc2ccccc12)NC1CCC(CN2CCC(c3c[nH]c4ccccc34)CC2)CC1` (stereo not drawn) [TCMDC-139706], for which, where the note is “% Inhibition”, the “% Inhibition” value is reported as -11.81%.
`O=c1cc(NCCCCNCc2cccc(Cl)c2)[nH]c2ccccc12` [TCMDC-139311]: the “% Inhibition” value is on record as -48.31%.
